This passage reports growth results from PubChem BioAssay (NCI).

About 83,000 compounds went through this panel and 20% of them were active in at least one assay; those are over-represented in the sample as a whole.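 Note: values are percent growth. 100 is the growth of untreated cells, values between 100 and 0 indicate rising inhibition; between -100 and 0 indicates cell death.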 Active and inactive are the calls of the source. How the source made its calls: active means growth percent below 10; inactive means the rest.

The subject of one test is UACC-257 melanoma. The test can be described thus: NCI-60 one-dose screen, 48 h (100 = growth as untreated, 0 = no growth, -100 = all killed). The settings on record: 10 µM unless noted.
As for `Cc1sc2c(c1C)C(c1ccc(Cl)cc1)=N[C@@H](CC(=O)NCCCCCNC(=O)COc1ccc(C3CCC(=O)NC3=O)cc1)c1nnc(C)n1-2` (some centres undefined), the growth is 49.3% (inactive). With `N/C(=N\c1nc2ccccc2s1)NC(=O)Nc1ccc(Cl)cc1Cl`, the growth was 18.8% (inactive). Consider `CC1=C(C#N)C2=NNCC(c3ccccc3)=NN2C(c2ccccc2)=C1`, for which the growth is 96.6% (inactive).

The next test deals with M14 melanoma. The test is described as above. As to conditions: 10 µM unless noted.
Consider `CCCSc1nc(Nc2ccc(S(N)(=O)=O)cc2)c(C#N)c(-c2ccc(Cl)cc2)n1`, for which the growth is 18.8% (inactive). Still for that read-out and setting: then `CCCCSc1nc(Nc2ccc(S(N)(=O)=O)cc2)c(C#N)c(-c2ccc(Cl)cc2)n1`, with 10.6% (inactive); and `Cn1cc(-c2cc3nc(-c4cn(C)c5ncccc45)cc(N)n3n2)c2ccccc21`, with 5.56% (active); and `Cc1ccc(C2=NN(c3nc(-c4cc5ccccc5oc4=O)cs3)C(c3ccc(C)cc3)C2)cc1` (centres undefined), with 106% (inactive). For `Cc1ccc2c(c1)nc(-c1ccccc1)n2CC(=O)N=Nc1c(O)[nH]c2ccc(Br)cc12`, the growth was -54.6% (active). Consider `O=C(Cn1nc(-c2ccccc2)ccc1=O)N/N=C/c1ccc(N2CCOCC2)cc1`, for which the growth is 102% (inactive). Still for that read-out and setting: then `O=C(NN1C(=O)/C(=C/C=C/c2ccc([N+](=O)[O-])o2)SC1=S)c1ccc(Cl)cc1`, with -68.7% (active); and `CCCCSc1nc(Nc2ccc(S(N)(=O)=O)cc2)c(C#N)c(-c2cc(OC)c(OC)c(OC)c2)n1`, with 33.3% (inactive).

For the molecule `COc1cc2c3c(n(CCCN4CCC[C@@H]4CO)c(=O)c2cc1OC)-c1cc2c(cc1C3=O)OCO2`, the growth is -85.9% (active). In the case of `Cn1cc(-c2cc(N)n3nc(-c4cn(C)c5ncc(Br)cc45)cc3n2)c2cc(Br)cnc21`, the growth is -64.7% (active).

For the molecule `Cn1cc(-c2cc(N)n3nc(-c4c[nH]c5ccccc45)cc3n2)c2cccnc21`, the growth was -48.1% (active). With `CN(C)c1nc(NCCNS(=O)(=O)c2ccc(C3=Nc4c(N)nc(N)nc4NC(c4ccccc4)C3)cc2)nc(Nc2ccc(F)cc2)n1` (centres undefined), the growth is 49.4% (inactive).

In the case of `COc1ccc(-c2ccc(SCC(=O)NCCc3ccc(S(N)(=O)=O)cc3)nn2)cc1`, the growth was 99.7% (inactive). For `O=C(CCN1C(=O)/C(=C/c2ccc(F)cc2)SC1=S)N1CCOCC1`, the growth is 57.1% (inactive). On to `Cc1cc2nc3c4ccccc4n(CC4=NCCN4)c3nc2cc1C`, for which the growth was -79.2% (active). Same read-out and setting: then `Cc1ccc(C(=O)NN2C(=O)/C(=C/C=C/c3ccc([N+](=O)[O-])o3)SC2=S)cc1`, with -70.6% (active); and `Cc1cc2nc3c([nH]c2cc1C)c1ccc(=O)cc1n3CCN(C)C`, with 43.8% (inactive). The same measure, in the same setting: then `N/C(=N\c1nc2ccccc2s1)NC(=O)Nc1c(Cl)cccc1Cl`, with 21.8% (inactive); and `Brc1ccc(-c2n(Cc3ccc4ccccc4c3)c(-c3ccccc3)c(-c3ccccc3)[n+]2Cc2ccc3ccccc3c2)cc1`, with -90.8% (active); and `C=C1CC[C@@H]2[C@]3(C)COC(c4cn[nH]c4-c4ccc(Br)cc4)O[C@@H]3CC[C@@]2(C)[C@@H]1C/C=C1/C(=O)OCC1O` (some centres undefined), with -69.5% (active). Take `COc1ccc(-c2nc3cc(C)ccc3n2CC(=O)N=Nc2c(O)[nH]c3ccc(Br)cc23)cc1`: the growth was -58.2% (active).

For the molecule `CC12CC[C@@H]3[C@]4(C)COC(c5cn[nH]c5-c5cccc(Br)c5)O[C@@H]4CC[C@@]3(C)[C@@H]1CC(C1=CCOC1=O)O2` (some centres undefined), the growth was 22.3% (inactive). Regarding `COc1c(F)ccc(C(=O)Nc2ccc3nc(NC(=O)C4CCCN(S(=O)(=O)c5ccc(C#N)cc5)C4)sc3c2)c1F` (centres undefined), the growth was 92.7% (inactive).

Take `COc1ccc2c(c1)c(-c1cc3nc(-c4cn(C)c5ncccc45)cc(N)n3n1)cn2C`: the growth was -84.3% (active). On to `CC(=O)c1cc(C(=O)c2ccccc2)n2c1ccc1ccccc12`, for which the growth is 101% (inactive). Same read-out and setting: then `COc1ccc2[nH]c(=O)c(CSc3nccc(-c4ccc(OC)c(OC)c4)n3)cc2c1`, with 47.8% (inactive); and `COc1ccc(NC(=O)Cn2c3c(sc2=O)[C@H]2[C@@H](O)[C@@H](O)[C@H](O)[C@@H]2CS3)cc1`, with 103% (inactive); and `C=C1CCC2C3(C)COC(c4cccs4)OC3CCC2(C)C1CC(Sc1ccccc1)C1=CCOC1=O` (centres undefined), with 83.3% (inactive). Consider `CC1CN(c2oc(-c3ccc([N+](=O)[O-])cc3)nc2C#N)CC(C)O1` (centres undefined), for which the growth is 103% (inactive). `Cc1occc1C(=O)NN1C(=O)/C(=C/C=C/c2ccc([N+](=O)[O-])o2)SC1=S`: the growth was -65.1% (active). On to `N=C1N=C(SCc2nc3ccccc3[nH]2)NC(=O)/C1=C/c1ccc(Cl)cc1`, for which the growth was 108% (inactive).
